Reference: ChEMBL document CHEMBL4513216, “Probing the Open Global Health Chemical Diversity Library for Multistage-Active Starting Points for Next-Generation Antimalarials” (ACS Infect Dis, 2020)
Out of some 69,000 compounds screened, about 8,600 (12%) showed an effect of 50% or more. This is one part of a sample in which strong results are shown more often than they occur.

Each compound was assayed on Plasmodium berghei (assay: Screen against P. berghei liver stage (PbLuc), transformed with Luciferase, at 10uM). Settings: tested at 10 uM.
Type: functional, HepG2
`O=S(=O)(c1ccc(-c2cnco2)cc1)N1CCC2(CCCNC2)C1` (stereo not drawn) was tested, and the INHIBITION was 35.7%. In the case of `CN1CC2(CCCN(CCOCc3ccccc3)C2)OC1=O` (stereo not drawn), the INHIBITION is reported as 8.08%. Compound `COCc1nc(CN(CC(N)=O)C(C)C)cs1` has an INHIBITION of 42%. With `Cc1cc(NC(=O)NCC(c2ccc(C)o2)N2CCOCC2)n(C)n1` (stereo not drawn) the INHIBITION was 45.7%. With `O=C(O)c1cccnc1N1CCN(Cc2ccc(F)cc2)C(CCO)C1` (stereo not drawn) the INHIBITION was 68.6%. Compound `O=S(=O)(N1CCCC1)N1CCc2sccc2C1` has an INHIBITION of 82.4%. `CCOC(=O)Cn1cccc(S(=O)(=O)N2CCCC2)c1=O` showed an INHIBITION of -2.92%. `CCc1cn[nH]c1C1CCN(c2cc(C)c3cccc(OC)c3n2)CC1` gave an INHIBITION of 42.7%. For `CCc1nnc(CN(CC)C(=O)C(C)n2ccnc2C(C)C)o1` (stereo not drawn), the INHIBITION was 30.3%. `CC(C)S(=O)(=O)CCN1CCc2c(ncn2C2CC2)C1` gave an INHIBITION of 67.1%. For `Cn1nc(C(=O)N2CCCCC2c2nc3cc(F)ccc3[nH]2)ccc1=O` (stereo not drawn), the INHIBITION was 11.8%. Work on `CC(=O)Nc1cccc2c1ccn2CC(=O)Nc1n[nH]c(CC(C)C)n1` yielded an INHIBITION of 71.3%. Work on `CN(C)S(=O)(=O)NC1CC(=O)N(c2ccccc2Cl)C1` (stereo not drawn) yielded an INHIBITION of 25.8%. With `CCCn1cc(C(=O)NC2CCC(n3cnnc3)CC2)c(C)n1` (stereo not drawn) the INHIBITION was 18.5%. `CCN(CC)c1ccc(CNS(=O)(=O)C2CCOCC2)cc1F` was tested, and the INHIBITION was 62.9%. `Cn1ccc(C(=O)NCc2ccc(N3CCCCCC3)nc2)cc1=O` gave an INHIBITION of 17.4%. For `CN1CCC2(Cc3ccccc3CN(C(=O)c3ccc(Cl)cc3)C2)C1` (stereo not drawn), the INHIBITION was -17.2%. `Cn1nnc2c1CCN(S(C)(=O)=O)C2COCc1ccccc1` (stereo not drawn) was tested, and the INHIBITION was 53%. Work on `Cc1nnc(-c2cccc(N3CCC(NC4CCSC4)CC3)c2)s1` (stereo not drawn) yielded an INHIBITION of 18.9%. With `Cc1noc(C)c1CC(=O)NCc1ccnc(OCC(F)(F)F)c1` the INHIBITION was -9.535%. With `CCc1oc2ccc(NS(=O)(=O)CC)cc2c1C(=O)OC` the INHIBITION was 1.41%. In the case of `Cc1ccc2nc(C3CCCN(Cc4ccccc4)C3)nc(O)c2c1` (stereo not drawn), the INHIBITION is reported as 30.8%. `c1nc2n(c1CN1CCOCC1)CCN(C1CCOC1)CC2` (stereo not drawn) was tested, and the INHIBITION was -52.3%. `COc1ccc(CN2CCC[C@@H]3CN(C(=O)c4ccco4)C[C@@H]32)cc1` was tested, and the INHIBITION was 29%. Work on `CS(=O)(=O)N1C[C@@H](O)[C@H](N2CCN(c3ccccc3)CC2)C1` yielded an INHIBITION of -18.8%. Compound `c1cnc(CC2COCCN(C3CCCCC3)C2)cn1` (stereo not drawn) has an INHIBITION of 14%. In the case of `CC(C)Oc1cccc(CNC(Cc2ccsc2)c2nccs2)c1` (stereo not drawn), the INHIBITION is reported as 44.3%. `COc1ncc(-c2nccn2C(C)CCn2cccn2)cn1` (stereo not drawn) was tested, and the INHIBITION was 66.9%. In the case of `CN(Cc1cccc(C#N)c1)C(=O)C1CC(c2cccc(F)c2)=NO1` (stereo not drawn), the INHIBITION is reported as 8.38%. In the case of `CN(Cc1nccs1)C1CCN(c2ncccn2)CC1`, the INHIBITION is reported as 21.5%. For `CC(=O)N1CCN(c2cc(C3CN(C(C)=O)CCO3)nc(C)n2)CC1` (stereo not drawn), the INHIBITION was 29.2%. Work on `N#Cc1ccnc(N2CCN(C3CCOC3=O)CC2)c1` (stereo not drawn) yielded an INHIBITION of -33.1%. For `CNC(=O)C1(CCCc2ccncc2)CCN1` (stereo not drawn), the INHIBITION was -4.82%. Work on `Cc1ccc(N2CC[C@H]3O[C@@H](C(=O)NCc4ccco4)CC[C@H]32)nn1` yielded an INHIBITION of 21.6%. For `CCOc1ccc(NCc2cnc(N3CCN(C)CC3)nc2)cn1`, the INHIBITION was -15.7%. In the case of `CCC1(CO)CCCN(c2ncccc2C#N)C1` (stereo not drawn), the INHIBITION is reported as 5.14%. `CCc1ncnc(N2CCOCC2C2CC2)c1F` (stereo not drawn) gave an INHIBITION of 57.5%. With `Cc1nccn1CCCN1CCCC(c2nccn2C)C1` (stereo not drawn) the INHIBITION was 34.2%. With `Cc1cnn(CC2CCCN2CC(=O)Nc2cc(C)on2)c1` (stereo not drawn) the INHIBITION was -23.9%. Work on `CN(C)C(=O)c1cccc(C[S+]([O-])CC(=O)NC2CCCC2)c1` (stereo not drawn) yielded an INHIBITION of 54.4%. `CC(C)c1noc(CN2CCC(c3ccnn3CCO)CC2)n1` gave an INHIBITION of -24.2%. Work on `Cc1cc(S(=O)(=O)N2CC[C@@H](O)C2)c(Cl)cc1F` yielded an INHIBITION of -46.4%. Work on `CC(C)COC[C@H]1CC[C@H]2[C@H](CCN2C(=O)c2ccncc2F)O1` yielded an INHIBITION of 53%. Compound `Nc1ncccc1C(=O)NCc1cccc(Br)c1` has an INHIBITION of 68.9%. `O=C(NCc1ccccn1)[C@@H]1COC[C@H]2CN(C3CCOCC3)C[C@H]21` gave an INHIBITION of 29.6%. Compound `O=C(Cc1ccccc1)N1CCC2(CC1)CC(Nc1cnccn1)CO2` (stereo not drawn) has an INHIBITION of 31.5%. `CN(CC1(O)CCCN(c2ccccn2)C1)C(=O)CC1CCOCC1` (stereo not drawn) showed an INHIBITION of -51.4%. For `O=S(=O)(c1cccs1)N1CC[C@H]2[C@H]1CCN2CC1CC1`, the INHIBITION was 2.58%. `CCC(CC)c1nnc(NC(=O)N2CCC(C(N)=O)CC2)s1` gave an INHIBITION of 12.6%. In the case of `Cc1ccc2nc(C(=O)N3C[C@@H](C(=O)O)[C@H](c4cccnc4)C3)cn2c1`, the INHIBITION is reported as -10.1%. Work on `Cc1cc(CN(C)C(=O)C(c2ccccc2)N2CCSCC2)no1` (stereo not drawn) yielded an INHIBITION of 17.5%. Work on `O=C(O)C1(Cc2cccc(-c3ccc(F)c(F)c3)c2)CCOCC1` yielded an INHIBITION of 58.6%. `CS(=O)(=O)N1C[C@H]2CNC[C@@]2(C(=O)NCCOc2ccccc2)C1` showed an INHIBITION of 18.6%. `COc1cc(NC(=O)C2CC(=O)N(c3cccc(F)c3)C2)ncn1` (stereo not drawn) was tested, and the INHIBITION was 6.34%. With `Cc1noc(C)c1CN(C)C(=O)c1n[nH]c(N)c1-c1ccccc1` the INHIBITION was -3.96%. `COc1cc(N2CCCC3(CCN(c4cccnc4)C3=O)C2)ncn1` (stereo not drawn) was tested, and the INHIBITION was 84.7%. In the case of `Cc1nn(C)c2cn(CC(=O)N3CCc4ccccc4C3)nc12`, the INHIBITION is reported as 8.49%. For `Cc1ccoc1C(=O)N1CC[C@@H]2CN(C3CCOCC3)CCO[C@@H]2C1`, the INHIBITION was 4.98%. Compound `Cc1cnn(C2CCCN(C(=O)Cc3cn4ccsc4n3)C2)c1` (stereo not drawn) has an INHIBITION of -9%. `CCc1c(C)[nH]c2cc(C3CCN(Cc4ccncc4C)C3)nn2c1=O` (stereo not drawn) gave an INHIBITION of 38.8%. In the case of `CC(=O)c1ccc(NCc2cc3n(n2)CCCN(S(C)(=O)=O)C3)nc1`, the INHIBITION is reported as 50.3%. In the case of `O=C(NCc1ccc2c(c1)OCO2)[C@@H]1C=CCN1c1ncccn1`, the INHIBITION is reported as -0.232%. In the case of `COCc1cncc2c1CCN(Cc1ccccn1)C2`, the INHIBITION is reported as -13.2%. `Cn1cc(CCC(=O)N2CCCN(c3ncccc3C#N)CC2)cn1` was tested, and the INHIBITION was 37.4%. Work on `CC(CC#N)N(C)Cc1ccccc1F` (stereo not drawn) yielded an INHIBITION of 30.9%. `CCN(c1cc(C)cc(C)c1)S(=O)(=O)c1cc(C(=O)O)cs1` gave an INHIBITION of 42.9%. For `CC(=O)c1ccc(NC(=O)N(CCN(C)C)Cc2ccc(C)s2)cc1`, the INHIBITION was 26.6%. Compound `O=C(CN1CCCC1c1nc(Cc2ccc(F)cc2)no1)NC1CC1` (stereo not drawn) has an INHIBITION of 62%. `Cc1nn(C2CCS(=O)(=O)C2)c(O)c1Cc1cccc(Cl)c1` (stereo not drawn) showed an INHIBITION of 28.5%. `Cc1cc(C)c(CNc2ncnc3ccccc23)c(=O)[nH]1` was tested, and the INHIBITION was 14.7%. `Cn1cncc1-c1nnc([C@H]2CCN(CC3CCCCC3)C2)o1` gave an INHIBITION of -17.1%. Compound `CCC1CN(c2nnc(C)c(C)c2C#N)CCO1` (stereo not drawn) has an INHIBITION of 17.8%. Work on `CCOc1c(F)cccc1C(=O)N(CC)C(C)c1cccnc1` (stereo not drawn) yielded an INHIBITION of 43.1%.
